In PubChem BioAssay (EPA / NIEHS):
“And” between values parts separate entries of the source, which are not always exact repeats. Identical values can stand only once. Some compounds were tested as several samples or in several runs, with calls that do not always agree. The source made the active and inactive calls. How the source made its calls: active means hit-call score of the fitted dose curve at least 0.9, where 1 is the maximum; inactive means score below 0.9.

Assays:
[1] = read-out: Urokinase-type plasminogen activator receptor (uPAR), PLAUR (gene 5329); experiment: BSK_4H_uPAR: BioMAP Diversity Plus: 4H Assay for Urokinase-type plasminogen activator receptor (uPAR) Biomarker Activity (AID 2283030); conditions: primary human endothelial cells (HUVEC); actives raise or lower the signal
How it was run: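 HUVEC, 24 h post-dose; uPAR by ELISA; bidirectional fit vs DMSO baseline.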

[2] = read-out: Vascular endothelial growth factor receptor 2 (Homo sapiens) (UniProt P35968); experiment: BSK_4H_VEGFRII: BioMAP Diversity Plus: 4H Assay for Vascular endothelial growth factor receptor 2 (VEGFR2) Biomarker Activity (AID 2283031); conditions: primary human endothelial cells (HUVEC); actives raise or lower the signal
How it was run: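 HUVEC (human primary), 4H system; 24 h post-dose; VEGFRII by ELISA; bidirectional curve fit vs DMSO baseline; gain or loss of signal scored.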

[3] = read-out: Human Leukocyte Antigen - DR isotype (HLADR), HLA-DRA (gene 3122); experiment: BSK_BE3C_HLADR: BioMAP Diversity Plus: BE3C Assay for Human Leukocyte Antigen - DR isotype (HLADR) Biomarker Activity (AID 2283032); conditions: primary human bronchial epithelial cells; actives raise or lower the signal
How it was run: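 Human primary bronchial epithelial cells in the BE3C system were exposed to chemicals for 24 h, after which HLA-DR levels were quantified by ELISA. Activity was fitted bidirectionally, gain or loss of signal, against DMSO as negative control and baseline.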

[4] = read-out: Vascular cell adhesion molecule 1 (VCAM1), VCAM1 (gene 7412); experiment: BSK_4H_VCAM1: BioMAP Diversity Plus: 4H Assay for Vascular cell adhesion molecule 1 (VCAM1) Biomarker Activity (AID 2283033); conditions: primary human endothelial cells (HUVEC); actives raise or lower the signal
How it was run: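 Primary human umbilical vein endothelial cells were exposed to chemicals for 24 h, after which VCAM-1 was quantified by ELISA. Responses were fitted bidirectionally against DMSO as negative control and activity baseline.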

[5] = read-out: Interferon-gamma inducible Protein 10 (IP10), CXCL10 (gene 3627); experiment: BSK_BE3C_IP10: BioMAP Diversity Plus: BE3C Assay for Interferon-gamma inducible Protein 10 (IP10) Biomarker Activity (AID 2283034); conditions: primary human bronchial epithelial cells; actives raise or lower the signal
How it was run: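 Human primary bronchial epithelial cells were exposed to chemicals for 24 hours, after which IP-10 levels were measured by ELISA. Data were fitted bidirectionally against DMSO, which served as the negative control and activity baseline.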

[6] = read-out: Monokine induced gamma interferon (MIG), CXCL9 (gene 4283); experiment: BSK_BE3C_MIG: BioMAP Diversity Plus: BE3C Assay for Monokine induced gamma interferon (MIG) Biomarker Activity (AID 2283035); conditions: primary human bronchial epithelial cells; actives raise or lower the signal
How it was run: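 ELISA read-out of MIG in human lung bronchial epithelial primary cultures, 24 h post-dosing. Bidirectional curve fit vs DMSO baseline.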

[7] = read-out: Plasminogen activator inhibitor-1 (PAI1), SERPINE1 (gene 5054); experiment: BSK_BE3C_PAI1: BioMAP Diversity Plus: BE3C Assay for Plasminogen activator inhibitor-1 (PAI1) Biomarker Activity (AID 2283037); conditions: primary human bronchial epithelial cells; actives raise or lower the signal
How it was run: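 Human primary bronchial epithelial cells were exposed to chemical for 24 h, then PAI-1 was quantified by ELISA. Activity was fitted bidirectionally relative to the DMSO negative control baseline.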

[8] = read-out: urokinase plasminogen activator (uPA), PLAU (gene 5328); experiment: BSK_BE3C_uPA: BioMAP Diversity Plus: BE3C Assay for urokinase plasminogen activator (uPA) Biomarker Activity (AID 2283038); conditions: primary human bronchial epithelial cells; actives raise or lower the signal
How it was run: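 ELISA read-out of uPA in human lung primary bronchial epithelial cultures, 24 h post-dosing. Gain or loss of signal fitted bidirectionally relative to DMSO baseline; cytotoxicity checked in parallel cultures via SRB total protein stain.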

[9] = read-out: Urokinase-type plasminogen activator receptor (uPAR), PLAUR (gene 5329); experiment: BSK_BE3C_uPAR: BioMAP Diversity Plus: BE3C Assay for Urokinase-type plasminogen activator receptor (uPAR) Biomarker Activity (AID 2283039); conditions: primary human bronchial epithelial cells; actives raise or lower the signal
How it was run: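 Primary human bronchial epithelial cells were dosed with chemical and harvested 24 h later; uPAR was quantified by ELISA. Activity was fitted bidirectionally against DMSO as negative control and baseline.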

[10] = read-out: Interleukin-6 (IL6), IL6 (gene 3569); experiment: BSK_CASM3C_IL6: BioMAP Diversity Plus: CASM3C Assay for Interleukin-6 (IL6) Biomarker Activity for (AID 2283040); conditions: primary human coronary artery smooth muscle cells; actives raise or lower the signal
[11] = read-out: Tissue plasminogen activator (tPA), PLAT (gene 5327); experiment: BSK_BE3C_tPA: BioMAP Diversity Plus: BE3C Assay for Tissue plasminogen activator (tPA) Biomarker Activity (AID 2283041); conditions: primary human bronchial epithelial cells; actives raise or lower the signal
How it was run: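 Human primary bronchial epithelial cells were dosed with chemical and tPA biomarker levels measured by ELISA 24 hours later. Activity was fitted bidirectionally against DMSO as negative control and baseline.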

[12] = read-out: Interleukin-8 (IL8), CXCL8 (gene 3576); experiment: BSK_CASM3C_IL8: BioMAP Diversity Plus: CASM3C Assay for Interleukin-8 (IL8) Biomarker Activity (AID 2283042); conditions: primary human coronary artery smooth muscle cells; actives raise or lower the signal;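 further: IL-8 protein level quantified by ELISA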
[13] = read-out: Human Leukocyte Antigen - DR isotype (HLADR), HLA-DRA (gene 3122); experiment: BSK_CASM3C_HLADR: BioMAP Diversity Plus: CASM3C Assay for Human Leukocyte Antigen - DR isotype (HLADR) Biomarker Activity (AID 2283043); conditions: primary human coronary artery smooth muscle cells; actives raise or lower the signal;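 further: cell-surface HLA-DR protein level quantified by ELISA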
[14] = read-out: Macrophage colony-stimulating factor (MCSF), CSF1 (gene 1435); experiment: BSK_CASM3C_MCSF: BioMAP Diversity Plus: CASM3C Assay for Macrophage colony-stimulating factor (MCSF) Biomarker Activity (AID 2283044); conditions: primary human coronary artery smooth muscle cells; actives raise or lower the signal;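 further: M-CSF protein amount quantified by ELISA after 24 h exposure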
[15] = read-out: Low-density lipoprotein receptor (LDLR), LDLR (gene 3949); experiment: BSK_CASM3C_LDLR: BioMAP Diversity Plus: CASM3C Assay for Low-density lipoprotein receptor (LDLR) Biomarker Activity (AID 2283045); conditions: primary human coronary artery smooth muscle cells; actives raise or lower the signal;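 further: LDLR protein level on the cell surface quantified by ELISA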
[16] = read-out: Monocyte Chemoattractant Protein-1 (MCP1), CCL2 (gene 6347); experiment: BSK_CASM3C_MCP1: BioMAP Diversity Plus: CASM3C Assay for Monocyte Chemoattractant Protein-1 (MCP1) Biomarker Activity (AID 2283046); conditions: primary human coronary artery smooth muscle cells; actives raise or lower the signal;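 further: MCP-1 level quantified by ELISA 24 h after dosing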
[17] = BSK_CASM3C_Proliferation: Cell Proliferation Assessment in the BioMAP Diversity Plus: CASM3C Assay (AID 2283047); conditions: primary human coronary artery smooth muscle cells;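 further: sulforhodamine B total protein stain as relative cell number at 560 nm; sub-confluent cells exposed 48 h before staining; fitted both ways against DMSO so gain or loss of cell number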
[18] = read-out: Monokine induced gamma interferon (MIG), CXCL9 (gene 4283); experiment: BSK_CASM3C_MIG: BioMAP Diversity Plus: CASM3C Assay for Monokine induced gamma interferon (MIG) Biomarker Activity (AID 2283048); conditions: primary human coronary artery smooth muscle cells; actives raise or lower the signal;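 further: MIG protein level measured by ELISA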
[19] = read-out: serum amyloid A (SAA), SAA1 (gene 6288); experiment: BSK_CASM3C_SAA: BioMAP Diversity Plus: CASM3C Assay for serum amyloid A (SAA) Biomarker Activity (AID 2283049); conditions: primary human coronary artery smooth muscle cells; actives raise or lower the signal;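 further: SAA protein level quantified by ELISA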
[20] = read-out: Transforming growth factor beta 1 (TGFb1), TGFB1 (gene 7040); experiment: BSK_BE3C_TGFb1: BioMAP Diversity Plus: BE3C Assay for Transforming growth factor beta 1 (TGFb1) Biomarker Activity (AID 2283036); conditions: primary human bronchial epithelial cells; actives raise or lower the signal
How it was run: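 Human primary bronchial epithelial cells (BE3C system) were dosed with chemical and TGF-b1 levels measured by ELISA at 24 h. Activity was fitted bidirectionally relative to DMSO negative control as baseline.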

Measured: AC50

C1CC2OC2CC1C1CO1 (configuration not stated)
inactive: [1] | [2] | [3] | [4] | [5] | [6] | [7] | [8] | [9] | [10] | [11] | [12] | [13] | [14] | [15] | [16] | [17] | [18] | [19]

O=C(O)C(F)(F)C(F)(F)C(F)(F)C(F)(F)C(F)(F)C(F)(F)C(F)(F)C(F)(F)F
active: [3] 29.7 µM and 44.1 µM and 45.2 µM | [4] 41.7 µM | [5] 27.7 µM and 45.9 µM and 43.7 µM | [20] 26.2 µM | [7] 32.3 µM and 23.3 µM and 40.2 µM | [8] 37.2 µM and 49.1 µM and 30 µM | [9] 35.1 µM and 47.8 µM and 48.6 µM | [11] 20 µM and 23.6 µM and 21.6 µM
inactive: [1] | [2] | [4] | [10] | [12] | [13] | [14] | [15] | [16] | [17] | [18] | [19]

Cc1ccc(O)c(C)c1
active: [4] 5.94 µM | [10] 1.29 µM | [13] 20.7 µM
inactive: [1] | [2] | [3] | [5] | [6] | [7] | [8] | [9] | [11] | [12] | [14] | [15] | [16] | [17] | [18] | [19]

O=S(=O)(O)C(F)(F)C(F)(F)C(F)(F)C(F)(F)F
inactive: [1] | [2] | [3] | [4] | [5] | [6] | [7] | [8] | [9] | [10] | [11] | [12] | [13] | [14] | [15] | [16] | [17] | [18] | [19]
active: [19] 558 nM

CC(c1ccc(O)cc1)(c1ccc(O)cc1)c1ccc(O)cc1
active: [1] 30.8 µM | [3] 2.08 µM | [4] 24 µM | [5] 2.57 µM | [6] 2.2 µM | [7] 3.29 µM | [8] 3.25 µM | [9] 2.4 µM | [11] 3.85 µM | [13] 4.44 µM | [14] 3.11 µM | [16] 5.43 µM | [17] 27.2 µM | [18] 5.35 µM
inactive: [2] | [10] | [12] | [15] | [19]
